Results published in the supplement of paper PMC10981050.
“And” between values parts separate entries of the source, which are not always exact repeats. Equal entries are not always repeated. Structures can show the parent of a compound that is named as a salt.

Experiments:
Experiment in all cases: cell viability relative to vehicle control; higher = less cytotoxic
Details in all cases: 10 µM
K562 = test system: K562
In short: (§1)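 Mutant clones made by CRISPR editing and their isogenic wild-type counterparts, from four leukaemia lines, were exposed to a single 10 µM dose of each library compound for 48 h. The supernatant was then removed and CellTiter-Glo luminescence was read. Viability was reported as percent of the on-plate vehicle control.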

MARIMO = test system: MARIMO
In short: as §1

MOLM14 = test system: MOLM14
In short: as §1

OCI-AML2 = test system: OCI-AML2
In short: as §1

SMILES	cell viability (K562; SRSF2 genotype: SRSF2 P95H/wt)	cell viability (K562; SRSF2 genotype: SRSF2 wt/wt) [%]	cell viability (MARIMO; SRSF2 genotype: SRSF2 P95H/wt) [%]	cell viability (MARIMO; SRSF2 genotype: SRSF2 wt/wt) [%]	cell viability (MOLM14; SRSF2 genotype: SRSF2 P95H/wt) [%]	cell viability (MOLM14; SRSF2 genotype: SRSF2 wt/wt) [%]	cell viability (OCI-AML2; SRSF2 genotype: P95H/wt) [%]	cell viability (OCI-AML2; SRSF2 genotype: wt/wt) [%]
CC1=CCC2CC1C2(C)C (stereo not drawn)	99.8% and 101%	99.4	95.5	94.5	98.5	99.8	97	102
C[C@]12CC[C@@H]3c4ccc(O)cc4CC[C@H]3[C@@H]1CC[C@@H]2OC(=O)CCC1CCCC1 [Estradiol Cypionate]	91.5% and 90.9%	91.3	86.9	81.6	75	84.1	55.4	53.1
COc1cc2nccc(Oc3ccc(NC(=O)Nc4cc(C)on4)c(Cl)c3)c2cc1OC [Tivozanib (AV-951)]	11.4% and 16.2%	21.9	56.2	61.4	11.3	10.3	26.1	29.9
COc1ccc(-c2nc(N3CCOCC3)c3sc(CN(C)c4ncc(C(=O)NO)cn4)cc3n2)cn1	1.16% and 7.95%	2.68	1.32	2.78	0.39	0.45	0.79	1.17
OC1CCC(Oc2cccc3cnc(Nc4ccc5nc[nH]c5c4)nc23)CC1 (stereo not drawn)	40.6% and 46.8%	32.7	11.5	4.14	1.38	0.57	1.67	16.3
CN1CCN(c2cccc(Nc3nc4c(-c5ccc(S(C)(=O)=O)cc5)cccn4n3)c2)CC1	68% and 76.9%	70.5	67.1	67.8	3.24	3.52	11.9	22.6
Nc1ccc(C(=O)Nc2cccc(-c3nc(N4CCOCC4)c4oc5ncccc5c4n3)c2)cn1	75.4% and 89.9%	95.8	73.7	79.4	103	104	86.7	89.1
C[C@]1(c2nc3c(C(N)=O)cccc3[nH]2)CCCN1 [ABT-888 (Veliparib)]	93.1% and 93%	89.4	91	96.5	82.4	79	70.2	83.5
CC(=O)O[C@H](CC(=O)O)C[N+](C)(C)C [O-Acetyl-L-carnitine hydrochloride]	112% and 110%	110	110	110	101	108	105	104
CC(C)c1nc(CN(C)C(=O)N[C@@H](CCN2CCOCC2)C(=O)N[C@H](CC[C@H](Cc2ccccc2)NC(=O)OCc2cncs2)Cc2ccccc2)cs1 [Cobicistat (GS-9350)]	88.4% and 101%	95.7	94.7	104	94.3	98.3	95	83.8
NS(=O)(=O)c1ccc(NC(=O)Nc2ccc(F)cc2)cc1	99.9% and 107%	107	115	113	110	108	99.6	95
O=C(Nc1ccc2c(O)cc(S(=O)(=O)O)cc2c1)Nc1ccc2c(O)cc(S(=O)(=O)O)cc2c1	103% and 108%	99.1	110	101	101	104	112	111
CCCC(CCC)C(N)=O [Valpromide]	96.1% and 94.6%	100	99.5	101	102	99.5	95	107
Cn1nnc(-c2ccc(-c3ccc(N4C[C@H](CO)OC4=O)cc3F)cn2)n1 [Tedizolid]	87.1% and 82.2%	83.3	77.3	88.1	89.4	85.5	79.9	81.6
N#C[C@@H]1C[C@@H]2C[C@@H]2N1C(=O)[C@@H](N)C12CC3CC(CC(O)(C3)C1)C2	107% and 99.7%	107	97.6	88.9	96.7	99.5	96.6	108
O=C(O)Cc1ccccc1Nc1c(Cl)cccc1Cl [Diclofenac Diethylamine]	102% and 108%	95.4	105	101	106	102	105	103
Cc1nc(N)sc1-c1ccnc(Nc2ccc(N3CCOCC3)cc2)n1	59.9% and 67.6%	64.5	40.8	44.3	5.52	4.7	9.4	13.7
Cn1cnc(=N)c2[nH]cnc21 [3-Methyladenine (3-MA)]	94.6% and 88.8%	106	82.6	92.4	88	92	93.4	97.6
CCC[C@H](N[C@H]1CCc2cc(F)cc(F)c2C1)C(=O)Nc1cn(C(C)(C)CNCC(C)(C)C)cn1	78% and 88.1%	88.7	74.3	86.2	78	88.8	73.3	72.3
CCOC(=O)C1=C(N)Oc2ccc(Cl)cc2C1C(C#N)C(=O)OCC (stereo not drawn)	85.4% and 84.9%	65.4	56.6	55.8	64.2	93.2	63.7	64.2
C[C@]12CCC(=O)C=C1CC[C@@H]1[C@@H]2[C@@H](O)C[C@@]2(C)[C@H]1CC[C@]2(O)C(=O)CO [Hydrocortisone (Cortisol)]	99.7% and 98.6%	110	105	99	107	100	109	118
